In assay [1] the target is Cellular tumor antigen p53 (Homo sapiens) (UniProt P04637). The assay can be described thus: Primary qHTS for small molecule compounds that upregulate eGFP-tagged delta133p53alpha (in N-terminal) cells. (AID 2060322). Also: nearly all actives have a fitted effect of over 75% in size. Also: potency is read from the fitted curve at half-maximal effect.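 As to activation: series mostly up to about 56 µM; 0% = DMSO vehicle and 100% = reference activator.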 Particulars: NCI-H358 eGFP-delta133p53alpha fluorescence, 24 h; activation: hits give high values. In a few lines:
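NCI-H358 cells pre-induced 24 h with 10 ng/ml doxycycline to express N-terminal eGFP-delta133p53alpha, then dosed 24 h at 37C without doxycycline; fixed, Hoechst-stained, GFP intensity by laser scanning cytometry, normalized to DMSO (0%) and 57.5 uM 5-azacytidine (100%).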
Background: Quantitative high-throughput screening tests each substance at several concentrations.

Assay [2] can be described thus: qHTS for Inhibitors of the Aldehyde Dehydrogenase Family (ALDH1A2, ALDH1A3, ALDH2, ALDH3A1) (AID 2061307). Also: nearly all actives have a fitted effect of over 50% in size. As to Potency: test system not described further here; potency is read from the fitted curve at half-maximal effect.
Assay [3] deals with Aldehyde dehydrogenase, mitochondrial (Homo sapiens) (UniProt P05091). Description: qHTS for Inhibitors of the Aldehyde Dehydrogenase Family (ALDH2) Primary screen (AID 2061308).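 Also: plate controls were vehicle for no effect and reference inhibitor for full effect; nearly all actives have a fitted effect of over 55% in size.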
For assay [4], the target named is Retinaldehyde dehydrogenase 3 (Homo sapiens) (UniProt P47895). Description: qHTS for Inhibitors of the Aldehyde Dehydrogenase Family (ALDH1A3) Confirmatory screens (AID 2061311). Also: nearly all actives have a fitted effect of over 60% in size. Also: potency is read from the fitted curve at half-maximal effect.
For assay [5] the target is unchanged. The assay can be described thus: qHTS for Inhibitors of the Aldehyde Dehydrogenase Family (ALDH1A3) Primary screen (AID 2061315). Also: potency is read from the fitted curve at half-maximal effect.
The target of assay [6] is Aldehyde dehydrogenase 1A1 (Homo sapiens) (UniProt P00352). Description: qHTS for Inhibitors of the Aldehyde Dehydrogenase Family (ALDH1A1) Confirmatory screens (AID 2061316). Also: nearly all actives have a fitted effect of over 65% in size. Also: potency is read from the fitted curve at half-maximal effect.
Assay [7] has as its target Retinal dehydrogenase 2 (Homo sapiens) (UniProt O94788). Description: qHTS for Inhibitors of the Aldehyde Dehydrogenase Family (ALDH1A2) Confirmation screens (AID 2061314). Also: nearly all actives have a fitted effect of over 65% in size. Also: potency is read from the fitted curve at half-maximal effect.
Assay [8] has as its target Retinaldehyde dehydrogenase 3 (Homo sapiens) (UniProt P47895). The assay can be described thus: qHTS for Inhibitors of the Aldehyde Dehydrogenase Family (ALDH1A3) Validation screen (AID 2061312). Also: nearly all actives have a fitted effect of over 45% in size. Also: potency is read from the fitted curve at half-maximal effect.
Assay [9] can be described thus: BET inhibitor-based combinations targeting novel dependencies in MECOM-rearranged (r) AML: HNT-34 cell line (AID 2202234). Also: nearly all actives have a fitted effect of over 35% in size. Also: potency is read from the fitted curve at half-maximal effect. In a few lines: (§1)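 Cells at 500/well were exposed for 48 hr to MIPE v5.0 drugs as 11-point dose curves. Viability was read by CellTiter-Glo luminescence and normalized to DMSO and empty-well controls. Activity was expressed as AUC and per-cell-line Z-AUC.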

Assay [10] can be described thus: BET inhibitor-based combinations targeting novel dependencies in MECOM-rearranged (r) AML: UCSD-AML1 cell line (AID 2202235). Also: nearly all actives have a fitted effect of over 40% in size. Also: potency is read from the fitted curve at half-maximal effect. In outline: as §1
The nature of assay [11]: BET inhibitor-based combinations targeting novel dependencies in MECOM-rearranged (r) AML: AML-191 cell line (AID 2202236; also: nearly all actives have a fitted effect of over 35% in size; also: potency is read from the fitted curve at half-maximal effect). In outline: (§2)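 AML cell lines seeded at 500 cells/well, treated with 11-point dose curves for 48 h. Viability by CellTiter-Glo luminescence, normalised to DMSO and empty wells; activity expressed as AUC and per-cell-line Z-transformed AUC.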
A short description of assay [12]: BET inhibitor-based combinations targeting novel dependencies in MECOM-rearranged (r) AML: SET-2 cell line (AID 2202231).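 Also: plate controls were DMSO treated cells for no effect and wells without cells for full effect; nearly all actives have a fitted effect of over 35% in size.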 Conditions: SET-2 AML cells viability, CellTiter-Glo luminescence, 48 h; viability: hits give low values, series mostly up to about 46 µM. In outline: as §2
Background: Cellular ATP, detected with luciferase, serves as a proxy for viable cell number.

The nature of assay [13]: BET inhibitor-based combinations targeting novel dependencies in MECOM-rearranged (r) AML: OCI-AML3 cell line (AID 2202232).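 Also: series mostly up to about 46 µM; plate controls were DMSO vehicle wells for no effect and wells without cells for full effect; nearly all actives have a fitted effect of over 35% in size.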 Particulars: Potency: OCI-AML3 viability. In outline:
as §2

Assay [14] can be described thus: BET inhibitor-based combinations targeting novel dependencies in MECOM-rearranged (r) AML: MV-4-11 cell line (AID 2202233).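 Also: plate controls were DMSO for no effect and blank wells for full effect; nearly all actives have a fitted effect of over 45% in size.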 In outline: as §1
Assay [15] is described as follows: BET inhibitor-based combinations targeting novel dependencies in MECOM-rearranged (r) AML: AML-194 cell line (AID 2202237;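 also: plate controls were vehicle wells for no effect and wells without cells for full effect; nearly all actives have a fitted effect of over 40% in size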). In outline:
as §2

activation, Potency and viability data for 26 compounds are collected here from PubChem BioAssay (NCATS).

For orientation: viability means a read-out of living cells in per cent, often relative to untreated cells.

Several values for one entry are separate records, joined by “and”; a condition that tells them apart may be missing. Equal values may be shown once. Inconclusive results are not listed. A number with no mark means an inactive call. Activity calls are given as the source filed them. Calls follow the shape of the dose curve; as a rule, active = well fitted curve in the direction sought with a large enough effect; inconclusive = small, poorly fitted or top-dose-only effect, or another doubt; inactive = no such curve, though single readings can be large; an effect the other way counts as inactive or inconclusive.

Chain of Cellular tumor antigen p53 (Homo sapiens) (P04637 whole entry, looked up): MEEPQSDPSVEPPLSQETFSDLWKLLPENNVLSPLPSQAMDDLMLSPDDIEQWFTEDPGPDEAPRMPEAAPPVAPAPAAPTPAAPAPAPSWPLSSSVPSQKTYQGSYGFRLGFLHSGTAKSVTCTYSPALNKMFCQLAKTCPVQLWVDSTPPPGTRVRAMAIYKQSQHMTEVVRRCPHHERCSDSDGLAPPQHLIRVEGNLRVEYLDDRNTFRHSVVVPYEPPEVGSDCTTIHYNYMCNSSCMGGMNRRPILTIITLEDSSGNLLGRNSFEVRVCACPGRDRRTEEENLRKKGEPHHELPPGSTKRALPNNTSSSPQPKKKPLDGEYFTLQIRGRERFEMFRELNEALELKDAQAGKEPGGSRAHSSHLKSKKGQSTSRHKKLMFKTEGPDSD

For `O=C(O)c1cc(C(F)(F)F)ccc1N1CC[C@H](OCc2ccccn2)C1`, in assay [1], the activation is -17%. In addition, the Potency entry in assay [2], in [3], in assay [4], in assay [5] and in assay [6] was “inactive” throughout.

For `CC(C)c1ccc2c(c1)CCC1[C@](C)(C(=O)O)CCC[C@]21C` (some centres undefined), in [1], the activation is 9.82%. Besides, the Potency entry in assay [2], in [4], in assay [5] and in assay [6] was “inactive” throughout.

For `CO[C@]1(NC(=O)CSC(F)F)C(=O)N2C(C(=O)O)=C(CSc3nnnn3CCO)CO[C@H]21`, the activation in assay [1] was -7.53%. The Potency entry in assay [2], in [4], in assay [7] and in assay [5] was “inactive” each time. Moreover, the Potency in assay [6] is 14.2 µM (active).

For `COc1ccc2c(c1)O[C@H](O[C@@H]1O[C@H](CO)[C@@H](O)[C@H](O)[C@H]1O)C(=O)N2`, the activation in assay [1] is -12.5%. Besides, the Potency entry in assay [2] and in assay [3] was “inactive” each time. Moreover, the Potency in [4] is 13.9 µM (active); in [5] it was 6.31 µM (active).

Take `O=C(/C=C/c1ccc(O)c(O)c1)O[C@@H]1[C@@H](O)[C@H](OC2CCCCC2O)O[C@H](CO)[C@H]1O` (some centres undefined): the activation in assay [1] was 2.29%. The Potency result in assay [2] and in assay [7] was “inactive” in each case. Moreover, the values for the Potency in [4] and in assay [5] were 5.51 µM (active) and 3.98 µM (active), respectively.

`COc1cccc(CNC(=O)Nc2nc(-c3ccncc3)cs2)c1`: the activation in assay [1] is -8.04%. Further, the Potency in [2] is 2.01 µM (active); in assay [7] it was 5.65 µM (active). For the same compound, the Potency entry in [3] and in assay [5] was “inactive” each time.

On to `Cc1onc(-c2ccccc2)c1C(=O)N[C@@H]1C(=O)N2[C@@H]1SC(C)(C)[C@@H]2C(=O)O`, for which the activation in assay [1] was -0.333% and 17%. Further, the Potency result in [2], in assay [3] and in [5] was “inactive” throughout.

Take `Cc1cc(N2CCOCC2)cc2[nH]c(-c3c(NC[C@@H](O)c4cccc(Cl)c4)cc[nH]c3=O)nc12`: the Potency in assay [1] was 21.7 µM (active) and 23.9 µM (active); in assay [9] it was 7.42 µM (active); in assay [10], 296 nM (active); in assay [11], 590 nM (active). Moreover, the Potency result in assay [2], in assay [3], in assay [8] and in assay [5] was “inactive” each time.

As to `O=S(=O)(O)c1ccc2cc(N=Nc3cc(S(=O)(=O)O)c4cccnc4c3O)ccc2c1`, the activation in assay [1] is -29.8% and -2.86%. Moreover, the Potency entry in assay [2], in assay [8], in assay [7], in assay [5], in assay [13] and in [14] was “inactive” throughout. Further, the Potency result in assay [9], in assay [10] and in assay [11] was “inactive” throughout. Moreover, the viability in [12] is 95.4%.

`CC(C)S(=O)(=O)N[C@H]1CCOC[C@@H]1c1ccc(-c2ccc(C#N)s2)cc1`: in assay [1], the activation was -15%. Moreover, the Potency entry in assay [3] was “inactive”.

For `C=C[C@H]1C(O[C@@H]2O[C@H](CO)[C@@H](O)[C@H](O)[C@H]2O)OC=C2C(=O)N3CCc4c([nH]c5ccccc45)C3CC21` (some centres undefined), in [1], the Potency is 5.22 µM (active). For the same compound, in assay [3], the Potency entry was “inactive”.

For `CCOC(=O)N1CCC(CN(Cc2ccc(Cl)cc2)Cc2ccc([N+](=O)[O-])s2)C1` (centres undefined), the activation in assay [1] was 6.21%. Moreover, the Potency entry in [2], in [7] and in assay [5] was “inactive” each time. Besides, in assay [8], the Potency is 10 µM (active).

Take `C=CCC1=C[C@]2(OC)[C@H](C)[C@@H](c3ccc(OC)c(OC)c3)O[C@]2(OC)CC1=O`: the activation in [1] is -3.57%. Further, the Potency result in assay [3] is “inactive”.

Consider `COC(=O)C1=COC(O[C@@H]2O[C@H](CO)[C@@H](O)[C@H](O)[C@H]2O)/C(=C\COC(=O)c2ccc(OC3OC(CO)C(O)C(O)C3O)c(OC)c2)C1CC(=O)OCCc1ccc(O)cc1` (some centres undefined), for which the activation in assay [1] is -11.5%. In assay [3], the Potency result is “inactive”.

Regarding `O=C(O[C@H]1[C@@H]2C=CO[C@@H](O[C@@H]3O[C@H](CO)[C@@H](O)[C@H](O)[C@H]3O)[C@@H]2[C@@]2(CO)O[C@@H]12)c1ccc(O)c(O)c1`, the activation in assay [1] is -2.68%. The Potency result in assay [3] was “inactive”.

For `O=C(NNc1ccccc1)c1ccncc1`, in assay [1], the activation is -8.33%. Also, the Potency result in assay [2], in [7], in [6], in [14], in assay [9] and in [10] was “inactive” each time. The Potency entry in assay [11] and in assay [15] was “inactive” throughout.

As to `COc1ccc(/C=C/C(=O)O[C@@H]2[C@@H](O)[C@@H](O)[C@H](O[C@@H]3C=C(CO)[C@H]4[C@H](O[C@@H]5O[C@H](CO)[C@@H](O)[C@H](O)[C@H]5O)OC=C[C@H]43)O[C@H]2C)cc1O`, the activation in assay [1] is -6.87%. Moreover, in assay [3], the Potency entry is “inactive”.

Turning to `O=C(/C=C/c1ccccc1)O[C@@H]1[C@@H](CO)O[C@@](CO)(O[C@H]2O[C@H](CO)[C@@H](O)[C@H](O)[C@H]2O)[C@H]1O`, in assay [1], the activation was -26%. For the same compound, in assay [3], the Potency entry was “inactive”.

`C=C1CCC2C(C)(COC3OC(COC(=O)CC(=O)O)C(O)C(O)C3O)CCCC2(C)C1CCC1=CCOC1=O` (centres undefined): the activation in assay [1] is 8.4%. In assay [3], the Potency entry is “inactive”.

For the compound `CC(=O)N1CCc2ccc(O)c(OC3OC(COC4OCC(O)(CO)C4O)C(O)C(O)C3O)c2C1Cc1ccc(O)cc1` (centres undefined), in assay [1], the activation was -0.763%. Further, the Potency entry in [3] is “inactive”.

As to `COC(=O)C1=COC(O[C@@H]2O[C@H](CO[C@@H]3O[C@H](COC(=O)/C=C\c4ccc(O)cc4)[C@@H](O)[C@H](O)[C@H]3O)[C@@H](O)[C@H](O)[C@H]2O)C2C(CO)=CCC12` (some centres undefined), the activation in assay [1] is 33%. The Potency result in assay [3] is “inactive”.

As to `COc1cc2c(cc1NS(=O)(=O)c1ccc(Br)cc1C)n(C)c(=O)n2C`, the activation in assay [1] was -22.3%. Also, the Potency result in assay [2] and in [6] was “inactive” throughout. Besides, the figures for the Potency in assay [8] and in [7] were 31.6 µM (active) and 20.1 µM (active), respectively.

In the case of `COc1c(C)c(C(=O)c2ccc(N)c(C(=O)O)c2)n2ccccc12`, in assay [1], the activation was 10% and 14.3%. Besides, the Potency entry in [3] is “inactive”.

In the case of `CC1(C)C=Cc2c(ccc3c2[N+]([O-])=C2C3(O)CC34NC(=O)C5(CCCN5C3=O)CC4C2(C)C)O1` (centres undefined), the activation in assay [1] is 6.25%. The Potency result in assay [3] was “inactive”.

For `COC(CCc1ccc(O)cc1)CC(=O)CCc1ccc(O)cc1` (centres undefined), the activation in assay [1] is 7.63%. Moreover, the Potency entry in assay [2], in assay [5] and in assay [6] was “inactive” in each case.

For `COC(=O)C1=CO[C@@H](O[C@@H]2O[C@H](CO[C@@H]3O[C@H](COC(=O)/C=C/c4ccc(O)cc4)[C@@H](O)[C@H](O)[C@H]3O)[C@@H](O)[C@H](O)[C@H]2O)[C@@H]2C(CO)=CC[C@H]12`, the activation in assay [1] is -3.05%. In addition, in [3], the Potency result was “inactive”.
